From PubChem BioAssay
IL-1B inflam inh: inflammasome signaling inhibition, IL-1 beta readout; activity change, % at 57.5 µM; THP-1 LPS/ATP IL-1B secretion, AlphaLISA, 16 h; hits give low values; 360,000 tested, 4.7% active; AID 743279; in the data active = activity change below about -50%; inconclusive = mostly about -30% to -49%
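Secreted IL-1B measured by AlphaLISA bead assay after 16 h compound exposure of THP-1 cells; compounds (final up to 57.5 uM) added 1 h before LPS (250 ng/mL) and ATP (1.25 mM) stimulation; lower signal means less secretion.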
DT40 TDP1 CPT: DT40-hTDP1 cell growth loss with CPT; chicken DT40 Tdp1-/-;hTDP1 cells + 20 nM CPT, ATP luminescence, 48 h; 420,000 tested, 12% active; Potency, µM (doses to about 46.2 µM), for the others: top-dose activity change, negative = growth inhibition, hits mostly inhibitors; also: potency is read from the fitted curve at half-maximal effect; nearly all actives have a fitted effect of over 55% in size
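Cell growth measured by CellTiter-Glo luminescence after a minimum 48 h, 37 C compound exposure with 20 nM CPT in Tdp1-knockout DT40 cells stably expressing hTDP1, seeded 400/well; qHTS titration format.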
HT1080 IDH1KD tx: toxicity to HT-1080 IDH1 knockdown cells (counter line) | Potency, µM (series often up to 46.1 µM), without a hit: top-dose activity, negative = toxicity, hits mostly cytotoxic | AID 686971 | HT-1080 IDH1 knockdown viability, ATP luminescence, 48 h | 360,000 tested, 2% active;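 also: potency is read from the fitted curve at half-maximal effect; 0% = DMSO wells and -100% = cell-free medium wells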
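Knockdown cells (IDH1KD HT-1080) received compounds 2 h after plating at 750 cells/well and were kept 48 h at 37 °C in 5% FBS RPMI. A CellTiter-Glo luminescence read gave % activity for curve fitting.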
HT1080NT lethal: kills 2HG-producing HT-1080-NT fibrosarcoma cells. HT-1080-NT fibrosarcoma viability, CellTiter-Glo ATP luminescence, 48 h. Potency, µM (titrated, usually from 46.1 µM), without a hit: top-dose activity, negative = less viability, hits mostly cytotoxic. 360,000 tested, 1.6% active;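 also: NT is the 2HG producing partner of a matched IDH1 knockdown line; potency is read from the fitted curve at half-maximal effect; 0% = DMSO-treated cells and -100% = media-only wells without cells; nearly all actives have a fitted effect of over 55% in size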
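A 48-hour cytotoxicity screen used HT-1080-NT cells plated 2 hours before compound delivery. ATP-based CellTiter-Glo luminescence measured viability, normalized to DMSO and no-cell controls.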
12-LOX inh: inhibitors of human 12S-lipoxygenase ALOX12; 580,000 tested, 1.1% active; Potency, µM (series often up to 108 µM), inactives show top-dose activity change, negative = inhibition, usual class: inhibitors; purified 12hLO, xylenol orange hydroperoxide absorbance; also: potency is read from the fitted curve at half-maximal effect
Target sequence (P18054 whole entry, looked up): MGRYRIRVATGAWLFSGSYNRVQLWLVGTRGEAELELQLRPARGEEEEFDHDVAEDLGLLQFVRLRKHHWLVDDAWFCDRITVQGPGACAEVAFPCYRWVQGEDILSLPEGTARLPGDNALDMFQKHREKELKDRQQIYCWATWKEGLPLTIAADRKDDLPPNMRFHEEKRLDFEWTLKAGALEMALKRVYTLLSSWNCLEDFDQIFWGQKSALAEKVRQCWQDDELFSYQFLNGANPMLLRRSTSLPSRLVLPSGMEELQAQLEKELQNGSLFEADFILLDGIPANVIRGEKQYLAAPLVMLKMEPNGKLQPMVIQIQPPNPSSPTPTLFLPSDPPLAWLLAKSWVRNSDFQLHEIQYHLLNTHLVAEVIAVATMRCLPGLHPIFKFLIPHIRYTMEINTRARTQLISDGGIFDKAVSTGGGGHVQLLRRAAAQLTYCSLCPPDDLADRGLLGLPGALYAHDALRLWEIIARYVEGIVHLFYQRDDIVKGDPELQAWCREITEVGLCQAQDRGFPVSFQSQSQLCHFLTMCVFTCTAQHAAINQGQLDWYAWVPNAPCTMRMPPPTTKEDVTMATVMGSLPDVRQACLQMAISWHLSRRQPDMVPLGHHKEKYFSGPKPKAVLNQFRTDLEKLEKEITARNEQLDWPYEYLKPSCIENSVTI
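Hydroperoxide product was detected by ferrous iron/xylenol orange as the 573 to 405 nm absorbance ratio. Arachidonic acid at 40 uM (final) was turned over for 30 min at room temperature by 150 nM human 12hLO, pH 7.0 Hepes buffer, after 15 min compound preincubation.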
DT40 TDP1 no CPT: qHTS for Inhibitors of human tyrosyl-DNA phosphodiesterase 1 (TDP1): qHTS in cells in absence of CPT; 420,000 tested, 15% active; DT40 Tdp1-/- hTDP1 cells, no CPT, ATP luminescence, 48 h; Potency, µM (doses to about 46.2 µM), without a hit: top-dose activity change, negative = growth inhibition, most hits filed as inhibitors; also: potency is read from the fitted curve at half-maximal effect; nearly all actives have a fitted effect of over 55% in size
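Seeded 400 DT40-hTDP1 cells/well (vehicle DMSO, no 20 nM CPT); pinned compounds; ≥48 hr at 37 °C; CellTiter-Glo luminescence as viability measure.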
The depositor's hits bear a star; [ ] = remark or other dose. The full list was thinned out, with hits kept by preference. Unless noted, calls follow the shape of the dose curve; as a rule, active = well fitted curve in the direction sought with a large enough effect; inconclusive = small, poorly fitted or top-dose-only effect, or another doubt; inactive = no such curve, though single readings can be large; an effect the other way counts as inactive or inconclusive. Unless noted, % is scaled to controls: 0 for no effect and ±100 for the full control effect.

What do the screens show for `CC1Sc2ccc(S(=O)(=O)CCC(=O)NCCC3=CCCCC3)cc2NC1=O` (stereo not given)?
12-LOX inh: -20.6%

Results for CCN(CC)CCN1CCn2c3c(c4cc(C)ccc42)CCCC31 (stereo not given) ?
IL-1B inflam inh: inconclusive; DT40 TDP1 CPT: inconclusive; HT1080 IDH1KD tx: -20.3%; HT1080NT lethal: inconclusive; 12-LOX inh: -16.4%; DT40 TDP1 no CPT: 23.1µM*

Results for CC1CCCCC1NC(=O)/C(C#N)=C/c1ccccc1F (stereo not given) ?
IL-1B inflam inh: -101.2*; DT40 TDP1 CPT: -103.8%; HT1080 IDH1KD tx: 18.4µM*; HT1080NT lethal: inconclusive; 12-LOX inh: -8.6%; DT40 TDP1 no CPT: -100.0%

Results for Cc1nc(CN(C)C(=O)c2coc(COc3ccc(F)cc3Cl)n2)cs1 ?
12-LOX inh: 43.7%

How did CCCNC(=O)/C(C#N)=C1\N=C(NC(=O)c2ccco2)c2ccccc21 do in these assays?
IL-1B inflam inh: -6.4; DT40 TDP1 CPT: 16.4µM*; HT1080 IDH1KD tx: -5.9%; HT1080NT lethal: -6.0%; 12-LOX inh: -11.3%; DT40 TDP1 no CPT: inconclusive

What do the screens show for `CC(C)c1ccc(C(=O)N2CCCC(c3cc(C(=O)NCc4ccccc4)no3)C2)cc1` (stereo not given)?
IL-1B inflam inh: -1.1; DT40 TDP1 CPT: 13µM*; HT1080 IDH1KD tx: inconclusive; HT1080NT lethal: -28.9%; 12-LOX inh: 5.6%; DT40 TDP1 no CPT: 14.6µM*

How did CC1CCN(c2cc(=O)n(C3CCCCC3)c(=O)[nH]2)CC1 do in these assays?
IL-1B inflam inh: 19.2; DT40 TDP1 CPT: inconclusive; HT1080 IDH1KD tx: 6.6%; HT1080NT lethal: -1.7%; 12-LOX inh: 9.2%[57.4 µM]; DT40 TDP1 no CPT: -20.7%

What do the screens show for `CCc1ccc(OCC(=O)NC(NC(=S)Nc2ccccc2)C(Cl)(Cl)Cl)cc1` (stereo not given)?
IL-1B inflam inh: inconclusive; DT40 TDP1 CPT: inconclusive; HT1080 IDH1KD tx: 16.4µM*; HT1080NT lethal: 16.4µM*; 12-LOX inh: 5.9%; DT40 TDP1 no CPT: inconclusive

How did COc1ccc(C)cc1NC(=O)c1ccc(=O)n(Cc2ccccc2)c1 do in these assays?
DT40 TDP1 CPT: inconclusive; 12-LOX inh: -18.3%; DT40 TDP1 no CPT: 23.1µM*

How did CCOc1ccc(NC(=O)c2cnn(-c3ccc(C)c(Cl)c3)c2C2CCNCC2)cc1 do in these assays?
DT40 TDP1 CPT: 23.1µM*; 12-LOX inh: 6.7%; DT40 TDP1 no CPT: inconclusive

What do the screens show for `CC/C=C(/C)C(=O)NCc1ccc(C(=O)NC(C)CC)cc1` (stereo not given)?
12-LOX inh: -14.3%

Results for Cc1cc(C(=O)NCCCN(C)C)c2ccccc2n1 ?
IL-1B inflam inh: 2.5; DT40 TDP1 CPT: -3.5%; HT1080 IDH1KD tx: 0.7%; HT1080NT lethal: 0.9%; 12-LOX inh: inconclusive; DT40 TDP1 no CPT: 3.4%

Results for CCOc1ccc(/C=N/NC(=O)c2[nH]c3ccc(C)cc3c2C)cc1 ?
IL-1B inflam inh: -24.3; DT40 TDP1 CPT: -10.3%; HT1080 IDH1KD tx: -12.4%; HT1080NT lethal: -7.1%; 12-LOX inh: 0.0%; DT40 TDP1 no CPT: -26.8%

Results for Cc1cccc(-c2n[nH]c(=S)n2C)c1 ?
IL-1B inflam inh: -10.1; DT40 TDP1 CPT: -11.9%; HT1080 IDH1KD tx: 15.9%; HT1080NT lethal: 14.6%; 12-LOX inh: inconclusive; DT40 TDP1 no CPT: -1.9%

How did O=C(NC1CC1)[C@@H]1C[C@H](Oc2cccnc2)CN1C(=O)CCc1c[nH]c2ccccc12 do in these assays?
12-LOX inh: 15.2%

How did Cc1csc(NC(=O)C2CCCN(S(=O)(=O)c3ccc(Br)s3)C2)n1 (stereo not given) do in these assays?
IL-1B inflam inh: -14.3; DT40 TDP1 CPT: 16.4µM*; HT1080 IDH1KD tx: -15.0%; HT1080NT lethal: -14.0%; 12-LOX inh: 1.1%; DT40 TDP1 no CPT: 18.4µM*

Results for CN(C)C[C@@H]1CN(C)C[C@H]1NC(=O)c1ccc(Cn2ccnc2)o1 ?
12-LOX inh: 72.9%

Results for Fc1ccc(C2Nc3cccc4cccc(c34)N2)cc1 ?
IL-1B inflam inh: -18.2; DT40 TDP1 CPT: inconclusive; HT1080 IDH1KD tx: -28.3%; HT1080NT lethal: -10.2%; 12-LOX inh: inconclusive; DT40 TDP1 no CPT: inconclusive

What do the screens show for `CCOc1ccc(C2C(C(C)=O)=C(O)C(=O)N2CCc2c[nH]c3ccccc23)cc1` (stereo not given)?
IL-1B inflam inh: 14.7; DT40 TDP1 CPT: 3.6%; HT1080 IDH1KD tx: inconclusive; HT1080NT lethal: -25.9%; 12-LOX inh: inconclusive; DT40 TDP1 no CPT: -29.7%

How did O=C1CCN(C(=O)COc2ccc(F)cc2)CCCC(c2nc(-c3cnccn3)no2)CCN1 (stereo not given) do in these assays?
12-LOX inh: 51.6%

Results for COC(=O)c1ccc(NC(=O)CSc2nc3cccnc3n2C)cc1 ?
IL-1B inflam inh: -2.0; DT40 TDP1 CPT: inconclusive; HT1080 IDH1KD tx: -28.4%; HT1080NT lethal: -3.6%; 12-LOX inh: 177.8%[57.4 µM]; DT40 TDP1 no CPT: 16.4µM*

What do the screens show for `O=C(/C=C/c1cn(-c2ccccc2)nc1-c1cccnc1)N1CCCC1`?
IL-1B inflam inh: -12.0; DT40 TDP1 CPT: 8.2µM*; HT1080 IDH1KD tx: -13.5%; HT1080NT lethal: 3.9%; 12-LOX inh: -27.8%; DT40 TDP1 no CPT: 7.31µM*

What do the screens show for `COc1cccc(CNC(=O)CCC2CCCN(C/C=C/c3ccccc3OC)C2)c1` (stereo not given)?
IL-1B inflam inh: inconclusive; DT40 TDP1 CPT: inconclusive; HT1080 IDH1KD tx: -22.5%; HT1080NT lethal: -14.4%; 12-LOX inh: -19.0%; DT40 TDP1 no CPT: 23.1µM*

How did Cc1nc(C(=O)NC2CC2)sc1C1(C)CC(c2ccccc2)=NO1 (stereo not given) do in these assays?
IL-1B inflam inh: 0.9; DT40 TDP1 CPT: -15.9%; HT1080 IDH1KD tx: -6.9%; HT1080NT lethal: 1.9%; 12-LOX inh: 1.4%; DT40 TDP1 no CPT: -21.8%

What do the screens show for `COc1ccc(/C=C/C(=O)ONC2=NCCCCC2)cc1OC`?
IL-1B inflam inh: -5.6; DT40 TDP1 CPT: 23.1µM*; HT1080 IDH1KD tx: inconclusive; HT1080NT lethal: -21.6%; 12-LOX inh: 15.1%; DT40 TDP1 no CPT: inconclusive

What do the screens show for `CCOC(=O)[C@@H]1[C@H]2COc3ccccc3[C@@H]2N2C(=O)N(c3cccc(Cl)c3)C(=O)[C@@]12C`?
IL-1B inflam inh: -8.0; DT40 TDP1 CPT: inconclusive; HT1080 IDH1KD tx: 1.3%; HT1080NT lethal: 0.5%; 12-LOX inh: 0.3%; DT40 TDP1 no CPT: 16.4µM*

What do the screens show for `OC[C@@H]1[C@@H](c2ccccc2)C(c2ccc(F)cc2)=NN1c1ccccc1`?
IL-1B inflam inh: -10.8; DT40 TDP1 CPT: inconclusive; HT1080 IDH1KD tx: inconclusive; HT1080NT lethal: inconclusive; DT40 TDP1 no CPT: inconclusive

How did Cc1ccc(NS(=O)(=O)c2c(C)[nH]c(C)c2C(=O)N2CCCC2)cc1 do in these assays?
IL-1B inflam inh: -11.2; DT40 TDP1 CPT: -7.7%; HT1080 IDH1KD tx: 2.7%; HT1080NT lethal: 10.5%; 12-LOX inh: -4.6%; DT40 TDP1 no CPT: 1.8%
